A selection: hits, their analogues and other compounds. The true share with any hit is near 12%.
JMJD2A Tudor inh: inhibitors of human JMJD2A Tudor domain; AlphaScreen JMJD2A-Tudor / H3K4me3 peptide binding; Potency, µM (doses to about 114 µM), for the others: top-dose activity change, negative = inhibition, usual class: inhibitors; 390,000 tested, 4.4% active; AID 504339; note: % is set by controls: 0 for no effect and ±100 for the full control effect; nearly all actives have a fitted effect of over 50% in size
BAZ2B block: blocks human BAZ2B; Q9UIF8; AlphaScreen BAZ2B-H3K14Ac peptide displacement; Potency, µM (top dose mostly 114 µM), without a hit: at the highest dose activity change, negative = inhibition, most hits filed as inhibitors; 360,000 tested, 4.4% active; note: % is set by controls: 0 for no effect and ±100 for the full control effect; nearly all actives have a fitted effect of over 60% in size
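Multi-concentration screen (max 110 uM) measuring displacement of acetylated histone H3 peptide from BAZ2B by AlphaScreen, using 50 nM protein, 50 nM peptide and 10 ug/mL streptavidin donor plus Ni-chelate acceptor beads.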
HP1b chromo inh: blocks HP1-beta chromodomain binding to methylated histone tails. P83916. AlphaScreen HP1-beta / biotin-H3K9me3 peptide binding. Potency, µM (top dose mostly 114 µM), without a hit: top-dose activity change, negative = inhibition, most hits filed as inhibitors. AID 540317. 390,000 tested, 0.56% active; note: nearly all actives have a fitted effect of over 70% in size
Target sequence (P83916 whole entry, looked up): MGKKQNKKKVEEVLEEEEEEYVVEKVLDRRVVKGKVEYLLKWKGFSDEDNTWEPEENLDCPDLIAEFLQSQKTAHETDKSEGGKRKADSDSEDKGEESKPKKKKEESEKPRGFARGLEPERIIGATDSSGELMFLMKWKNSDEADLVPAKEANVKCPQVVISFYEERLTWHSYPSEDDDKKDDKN
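AlphaScreen: HP1-beta (50 nM) preformed 30 min with biotin-H3(1-18)K9me3 peptide (50 nM) in PBS pH 7.4, 0.01% Tween-20. Compound added for 30 min at RT, then streptavidin donor/nickel chelate acceptor beads (10 ug/mL) for 30 min.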
TDP1 inh: blocks human tyrosyl-DNA phosphodiesterase 1 | Q9NUW8 | recombinant TDP1, AlphaScreen DNA substrate cleavage | Potency, µM (top dose mostly 130 µM), inactives show top-dose activity change, negative = inhibition, usual class: inhibitors | 350,000 tested, 0.28% active; note: % is set by controls: 0 for no effect and ±100 for the full control effect; nearly all actives have a fitted effect of over 40% in size
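Compounds were preincubated with Tdp1 (1 nM final) for 15 min at room temperature before substrate (15 nM final) started a 5 min reaction; beads (10 ug/ml final) were then added for 10 min before AlphaScreen detection.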
G9a inh: G9a (human) methyltransferase inhibition | G9a H3K9 monomethylation, AlphaScreen, 2 h | 350,000 tested, 8.8% active | Potency, µM (highest dose often 102 µM), inactives show at the highest dose activity, negative = inhibition, usual class: inhibitors | Q96KQ7; note: % is set by controls: 0 for no effect and ±100 for the full control effect; nearly all actives have a fitted effect of over 75% in size
Target sequence (Q96KQ7 913-1193 limits assumed): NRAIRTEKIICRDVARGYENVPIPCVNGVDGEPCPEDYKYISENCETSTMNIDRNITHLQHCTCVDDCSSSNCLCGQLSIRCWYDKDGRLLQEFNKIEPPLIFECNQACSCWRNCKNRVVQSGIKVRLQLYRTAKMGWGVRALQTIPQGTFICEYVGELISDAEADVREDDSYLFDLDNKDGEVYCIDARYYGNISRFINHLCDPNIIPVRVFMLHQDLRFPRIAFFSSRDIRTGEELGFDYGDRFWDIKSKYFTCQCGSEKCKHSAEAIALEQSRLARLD
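Quantitative HTS format: methyltransferase activity on a biotin-tagged H3K9 peptide is measured by AlphaScreen, using a rabbit anti-monomethyl-H3K9 antibody with streptavidin donor and anti-IgG acceptor beads. Final levels are 20 nM enzyme, 500 nM peptide, 20 uM SAM; 2 h RT.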
Sfp PPTase inh: Sfp phosphopantetheinyl transferase inhibition; Q9F4F7; Biochemical Sfp PPTase activity, qHTS; Potency, µM, without a hit: largest response in the series, negative = inhibition, hits mostly inhibitors; 310,000 tested, 3.5% active; AID 1490;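 note: the enzyme is Sfp with the accession as filed and its product quenches rhodamine fluorescence; 0% = enzyme reaction without inhibitor and -100% = no enzyme wells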
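Sfp 15 nM + cpd, 15 min RT; start w/ rhodamine-CoA 5 uM, BHQ-2-YbbR 12.5 uM (final); 50 mM Hepes pH 7.6, 10 mM MgCl2, 0.01% NP-40, 0.01% BSA; read 525/598 nm at 0 and 30 min.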
Active calls of the source: *; ? = inconclusive; . = no result given; [ ] = dose if it differs, or a comment. Calls come from the whole dose curve; as a rule, active = well fitted curve in the direction sought with a large enough effect; inconclusive = small, poorly fitted or top-dose-only effect, or another doubt; inactive = no such curve, though single readings can be large; an effect the other way counts as inactive or inconclusive. Potency is the fitted concentration of half-maximal effect.

SMILES | JMJD2A Tudor inh | BAZ2B block | HP1b chromo inh | TDP1 inh | G9a inh | Sfp PPTase inh
Cc1ccc(CNC(=O)CN2C(=O)COc3ccc(S(=O)(=O)Nc4ccccc4)cc32)cc1 | -21% | -24% | 2% | 8% | -22%[59 µM] | .
CC(OC(=O)c1ccc2c(c1)S(=O)(=O)c1ccccc1C2=O)C(N)=O (stereo not given) | -13% | -9% | -7% | 3% | 45µM* | 0%
CCc1[nH]c(=S)c(C#N)c2c1CCCC2 | 14µM* | -19% | ? | -3% | 3.2µM* | ?
CCC1CN(C(=O)C2CCN(S(=O)(=O)c3c(C)noc3/C=C/c3ccc(C)cc3)CC2)c2cc(C)ccc2O1 (stereo not given) | -1% | 0% | 28%[57 µM] | 3% | 1%[59 µM] | .
Cc1cc(C(=O)OCC(=O)Nc2sc3c(c2C#N)CCC(C)C3)c2ccccc2n1 (stereo not given) | -34% | -38% | -2% | 1% | 45µM* | ?
COc1ccc(N(C(C)C(=O)NCc2ccco2)S(C)(=O)=O)cc1 (stereo not given) | -15% | -30% | 36% | 4% | 50µM* | -18%
O=C(Nc1ccc(NC(=O)c2cc([N+](=O)[O-])ccc2N2CCOCC2)cc1)c1cccs1 | -22% | -27% | 19% | -3% | 28µM* | -2%
CC(NC(=O)CN1CCc2ccccc21)c1ccccc1 (stereo not given) | -29% | -25% | 6% | 8% | 25µM* | 17%
NC(=O)C1CCN(c2nc3ccccc3nc2NS(=O)(=O)c2ccc(Br)cc2)CC1 | -16% | . | 0% | 2% | . | .
O=C(NCc1ccco1)C1CCN(Cc2ccc(F)cc2)CC1 | 50µM* | 50µM* | ? | 0% | 32µM* | 1%
Cc1cc(=O)c(C(=O)O)cn1Nc1ccc(F)cc1 | 50µM* | ? | -11% | 5% | ? | -8%
CCc1ccc(-c2nc3c(=O)n(C)c(=O)nc-3n(CC)n2)cc1 | -2%[57.1 µM] | . | 18%[57 µM] | 2% | . | .
CCCCn1c(N)c(N(CC(C)C)C(=O)C2CC(=O)N(c3ccc(C)cc3)C2)c(=O)[nH]c1=O (stereo not given) | -14% | -2% | -3% | 6% | ? | .
COc1ccccc1N1CCN(CC(=O)Nc2ccc(C)c(F)c2)CC1 | -21% | 5% | 5% | 3% | 2%[2.33 µM] | ?
CCCCN1CCCc2cc(CN(CCCN3CCOCC3)C(=O)Nc3ccc(OCC)cc3)ccc21 | 13µM* | -26% | ? | 9% | ? | .
CCC(CO)Oc1cc(NC(=O)c2cccc(C)c2)c2ncn(C(C)C)c2c1 (stereo not given) | -22% | . | 29% | -18% | . | .
COc1ccc(N2CCN(C(=O)c3cn(C4CCCCC4)c(=O)c4c3c3ccccc3n4C)CC2)cc1 | ? | 7.1µM* | ? | 0%[12.3 µM] | 10µM* | .
O=C(O)/C=C/c1cn(-c2ccccc2)nc1-c1ccc(-c2ccc([N+](=O)[O-])cc2)o1 | 45µM* | 50µM* | ? | -4% | 50µM* | 25µM*
COc1cc(N=Nc2ccccc2C(=O)O)ccc1O | -7% | -34% | 14% | -1% | 50µM* | -25%
Cc1ccc(S(=O)(=O)N2CCOCC2)cc1-c1n[nH]c(=S)n1-c1ccccc1 | 6.3µM* | 10% | 37% | 4% | -8%[12.7 µM] | .
COc1ccc(S(=O)(=O)Nc2cc3c(cc2NCc2ccccc2)n(C)c(=O)n3C)cc1OC | ? | 50µM* | -11% | 2% | 13µM* | .
CC1CCC(N(CCCN)Cc2ccco2)CC1C (stereo not given) | -12% | -11% | 24% | 3% | 9% | 3%
Cn1c(=O)c2c(nc(N3CCOCC3)n2Cc2ccccc2F)n(C)c1=O | 4% | 1% | 30% | . | 9%[59 µM] | .
Cc1c(Cl)cccc1-n1ncc(C(=O)N2CCc3ccccc3C2)c1C1CCN(C(=O)OC(C)(C)C)CC1 | -11% | -2%[57.1 µM] | 24% | 0% | -6%[59 µM] | .
Cc1ccc(-c2cc(NC(=O)CCl)n(-c3ccccc3)n2)cc1 | 79µM* | -18% | -3% | 3% | -46% | 13%
SMILES | JMJD2A Tudor inh | BAZ2B block | HP1b chromo inh | TDP1 inh | G9a inh | Sfp PPTase inh
CCCOC1(NC(=O)c2ccccc2)C(C)=CC(=O)C=C1C | ? | -6% | ? | -1% | 12%[12.7 µM] | 56µM*
COc1ccc(C2CC(c3cccs3)=NN2C(=O)c2ccco2)cc1OC (stereo not given) | -27% | ? | -9% | 4% | -3%[59 µM] | -9%
COc1ccccc1N1CCN(C[C@@H](C(=O)NC(C)(C)C)c2ccccc2)CC1 | . | . | . | -12%[56.1 µM] | . | -8%
Cc1ccc(C)c(-c2nc(Cn3c(=O)cc(-c4ccccc4)c4c(C)nn(C)c43)c(C)o2)c1 | -5% | -4% | 68% | 5% | 8%[59 µM] | .
CCc1nn(CC(=O)N2CCN(c3cccc(C(F)(F)F)c3)CC2)c(=O)c2cccn12 | ? | 71µM* | 17% | -6% | -35%[59 µM] | .
O=C(NC(Cc1ccccc1)C(=O)O)/C(=C\c1ccc(Cl)cc1)NC(=O)c1ccccc1 (stereo not given) | -1% | -30% | 18% | 2% | ? | 22%
Cn1c(/C(C#N)=C/c2cccc(O)c2)nc2ccccc21 | 22µM* | -19% | ? | -8% | -24% | 14%
COc1cccc(-c2cc(C(F)(F)F)nc(NCCc3ccccc3)n2)c1 | 127% | 185% | 190% | -3% | 173%[59 µM] | .
Cc1cccc(-n2ccnc2SCC(=O)N2CCCc3ccccc32)c1C | ? | 50µM* | -27% | 2% | ? | 12%
COc1cccc(NC(=O)CN2C(=O)NC(Cc3c[nH]c4ccccc34)C2=O)c1 (stereo not given) | -22% | . | 4%[57 µM] | 5% | . | .
O=C(OCn1ncc(Br)c(Br)c1=O)c1ccc(F)cc1 | -10% | 0% | 32% | 2% | -25%[12.7 µM] | 50µM*
O=C(c1ccc(NS(=O)(=O)c2ccc(F)cc2)cc1)N1CCCCC1 | -8% | 7% | 8% | -7%[0.505 µM] | 45µM* | .
Cc1cccc(Cn2nc(C)cc2NC(=O)CCCn2ccc([N+](=O)[O-])n2)c1 | -14% | -16% | 35% | 3% | ? | 16%
CCCN(CCC)CCCNC(=O)C1CCCN(Cc2nc(-c3ccc(Cl)cc3)oc2C)C1 (stereo not given) | -10% | -8% | 14% | 0% | -33%[59 µM] | .
COc1ccc(C(=O)NCc2cn3ccc(C)cc3n2)cc1 | -2% | -1% | 36% | 11% | -30%[59 µM] | .

Screening results as filed in PubChem.
